High-throughput results: PubChem, The Scripps Research Institute Molecular Screening Center
DAX1 inh-1: NR0B1 (DAX1) inhibition. P51843. HEK293 Gal4-DAX1 luciferase reporter, luminescence. inhibition, % at 6.75 µM. hit rate 0.99% among 340,000;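 active = inhibition above the mean over all tested compounds plus 3 SD, cut at about 4.2% in these data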;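 also: inhibition shows as a rise in luminescence from relieved DAX1 repression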
Target sequence (P51843 207-470 limits assumed): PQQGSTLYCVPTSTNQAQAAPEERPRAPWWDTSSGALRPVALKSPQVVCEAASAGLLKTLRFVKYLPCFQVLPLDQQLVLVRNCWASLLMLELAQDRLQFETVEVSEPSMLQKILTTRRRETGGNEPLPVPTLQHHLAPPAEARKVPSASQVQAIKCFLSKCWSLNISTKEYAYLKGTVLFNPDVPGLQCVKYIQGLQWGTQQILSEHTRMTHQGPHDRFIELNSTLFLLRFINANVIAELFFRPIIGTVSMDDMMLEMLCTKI
SMARCA2 act: SMARCA2 function activation, primary screen; activation, % at 9.1 µM; hit rate 1% among 370,000; AID 652017; MG213 cells, MMTV-luciferase reporter, dexamethasone, overnight; in the data active = activation above about 7.8%
hgDAF12 agonist: agonists of H. glycines DAF-12 nuclear receptor. hit rate 1.8% among 370,000. activation, % at 6.8 µM. HEK293 GAL4-hgDAF12 UAS-luciferase reporter, agonist luminescence; normalized to butyrate control. AID 687014;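 active = activation above a cutoff set at the mean of all screened compounds plus 3 SD, cut at about 10% in these data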
ssDAF12 agonist: activates DAF-12 receptor from parasite S. stercoralis. activation, % at 6.8 µM. hit rate 1% among 370,000. HEK293 ssDAF-12/GRIP1 lit1-tk-luc reporter, luminescence; % of 3 µM dafachronic acid response;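 active = activation above the mean over all tested compounds plus 3 SD, cut at about 0.9% in these data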
hcDAF-12 act: activates DAF-12 receptor from parasite H. contortus; HEK293 hcDAF-12 lit1-tk-luc reporter, luminescence; 0% DMSO, 100% Δ7-dafachronic acid; activation, % at 6.8 µM; hit rate 1.4% among 370,000;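 active = activation above the mean of all tested compounds plus 3 SD, cut at about 5.5% in these data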
DAX1 inh-2: blocks DAX1 repression of SF-1 activated StAR promoter; inhibition, % at 6.8 µM; HEK293T StAR-luciferase reporter, SF-1/DAX-1 repression relief; hit rate 1.1% among 370,000;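 active = inhibition above the mean over all tested compounds plus 3 SD, cut at about 3.6% in these data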;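 also: higher inhibition means more luminescence from relief of DAX-1 repression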
SMARCA2 act conf: confirmation of SMARCA2 (BRM) function activators. shares compounds with SMARCA2 act. MG213 cells, MMTV-luciferase with dexamethasone, luminescence, overnight; MG213 cells expressing E1A, Rb sequestered; DMSO wells 0%, reference activator 100%. activation, % at 9.1 µM. hit rate 30% among 3,500;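 active = activation above its plate's cutoff, the mean activation of tested wells plus 3 SD, cut at about 7.9% in these data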
VP16 Luc act: counter-screen for SMARCA2 activators: GAL4-VP16 luciferase reporter activation; shares compounds with SMARCA2 act; activation, % at 9.1 µM; hit rate 41% among 3,500; HEK293 GAL4-VP16 pG5luc reporter, luciferase luminescence; scaled: DMSO wells 0%, SAHA wells 100%;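 active = activation above the solvent-only control well mean plus 3 SD, averaged across control plates, cut at about 5.2% in these data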
Numbers stand for hits; n = inactive; x = not tested or not shown. A selection: hits, their analogues and other compounds. The true share with any hit is near 4.8%.

SMILES	DAX1 inh-1	SMARCA2 act	hgDAF12 agonist	ssDAF12 agonist	hcDAF-12 act	DAX1 inh-2	SMARCA2 act conf	VP16 Luc act
CCNc1nnc(-c2ccc(C)cc2)o1	n	n	n	n	n	n	x	x
O=C(/C=C/c1ccc(S(=O)(=O)N2CCOCC2)cc1)Nc1cc(F)ccc1F	n	9.0	n	n	n	n	n	n
O=[N+]([O-])c1cccc(COc2ccc(CO)cc2)c1	x	9.4	19	2.6	7.0	n	9.1	13
Cc1cccc(NC(=O)c2ccc(NCC3CCCO3)c([N+](=O)[O-])c2)c1 (centres undefined)	n	8.1	n	n	n	n	n	n
CCCCN1C(=O)N(c2nnc(C(C)(C)C)s2)C(O)C1c1ccc(C)cc1 (centres undefined)	n	10	n	n	n	n	n	n
O=Cc1ccc(F)c([B-](F)(F)F)c1	n	n	n	n	n	n	x	x
Cn1cnc([N+](=O)[O-])c1Sc1ncn[nH]1	n	8.3	n	n	n	n	n	n
COc1ccc(N2C(=O)CSC23C(=O)Nc2ccccc23)cc1 (centres undefined)	n	8.6	n	n	n	n	n	n
O=S(=O)([N-]c1nc2ccccc2nc1-n1cc[n+](Cc2ccccc2)c1)c1ccc(Br)cc1	x	11	n	n	n	n	n	n
O=C(c1ccc(Cl)c([N+](=O)[O-])c1)N(Cc1cccc(Cl)c1)C1CCS(=O)(=O)C1 (centres undefined)	n	10	n	n	n	n	n	n
COc1cc(/C=N/NC(=S)NC2CC3CCC2C3)ccc1O (centres undefined)	n	9.4	n	n	n	n	n	n
COc1ccc(CCNC(=O)c2coc(=O)c(Br)c2)cc1	x	29	n	n	n	n	12	11
O=C1c2cccc3c2C2(O)c4c1cccc4C(=O)c1cccc(c12)C3=O	n	8.1	n	n	n	n	n	n
COc1cc(CCC(=O)N2CCN(c3cccc(C)c3C)CC2)cc(OC)c1OC	n	n	n	n	n	n	x	x
CCCc1nc(-c2cc3ccc(C)cc3[nH]c2=O)no1	n	9.2	n	n	n	n	n	n
CC(Nc1nc(-c2ccccc2O)nc2ccccc12)c1ccccc1 (centres undefined)	n	n	n	n	n	n	x	x
S=C(Nc1ccc(Cl)cc1)OC1CCC12CCC(c1ccccc1)CC2 (centres undefined)	x	n	n	n	n	n	x	x
COc1ccc(Cc2c(-c3ccccc3)nc3ccc(C)cn23)c(C)c1	x	9.2	14.4	1.5	n	3.9	n	n
Nc1[nH]nc2nc3ccccc3cc12	n	n	n	n	n	n	x	x
Clc1ccc(/C=N/Nc2nc(Cl)nc3ccccc23)cc1	n	12	n	n	n	n	n	n
Cc1cc(C(=O)N/N=C/c2c(C)nn(-c3ccccc3)c2C)c(C)o1	n	n	n	n	n	n	x	x
COc1ccc(N2CCN(C(=O)CN(C)S(=O)(=O)c3cnc[nH]3)CC2)cc1	7.1	10	n	n	n	n	n	n
COc1cc2c(cc1NC(=O)CSc1nnc(COc3ccccc3)n1Cc1ccco1)oc1ccccc12	x	n	n	n	n	n	x	x
CCN(CC)C(=N)/C(C#N)=N/Nc1ccccc1	x	13	n	n	n	n	n	n
NC(=O)c1ncn([C@@H]2O[C@H](CNCc3cc(Cl)ccc3OCc3ccc(Cl)cc3)[C@@H](O)[C@H]2O)n1	n	n	n	n	n	n	x	x
SMILES	DAX1 inh-1	SMARCA2 act	hgDAF12 agonist	ssDAF12 agonist	hcDAF-12 act	DAX1 inh-2	SMARCA2 act conf	VP16 Luc act
O=C1Nc2ccccc2S/C1=C/c1cccs1	n	10	n	1.3	n	n	n	n
Cc1ccc(C(=O)N2CCN(c3ncc(C(F)(F)F)cc3Cl)CC2)s1	n	n	n	n	n	n	x	x
CC(=O)OCc1ccccc1Sc1ccccc1C(=O)NCc1ccccc1	n	10	n	n	n	n	n	n
CSc1nc(-c2ccccc2)cn1-c1ccc(NC(C)=O)cc1	n	n	n	n	n	n	x	x
O=C(N/N=C/c1cc(Cl)ccc1O)c1cccnc1	n	n	n	n	n	n	x	x
CCN(CC)C(=O)C1=C(C)N(CCC2=CCCCC2)C(=O)C(CC(=O)NCCc2ccccn2)C1 (centres undefined)	n	n	n	n	n	n	x	x
O=C(Nc1ccc2c(c1)OCCO2)c1ccco1	n	n	n	n	n	n	x	x
CCn1c(SCc2nc3ccccc3s2)nc2cc(S(=O)(=O)N3CCOCC3)ccc21	n	10	n	n	n	n	n	n
COC(=O)[C@]12C[C@H](CC(=O)N3CCOCC3)C(=O)N(Cc3ccco3)C1=C[C@H](C(C)C)O[C@@H]2C1CC1	x	9.6	n	n	n	n	n	n
O=C(NCCc1ccc(F)cc1)C1CCN(C(=O)Nc2ccccc2)CC1	n	8.0	n	n	n	n	n	n
CCn1nnc2cc(C(=O)O)ccc21	n	n	n	n	n	n	x	x
O=C(NCC(=O)N(c1ccccc1)C(C(=O)NC1CCCCC1)c1cccnc1)c1ccco1 (centres undefined)	n	n	n	n	n	n	x	x
O=C(NC(=S)Nc1ccccc1N1CCOCC1)c1ccc(-c2cc(Cl)ccc2Cl)o1	n	n	n	n	n	n	x	x
COC(=O)c1cnc(NC(=O)C2(C)CCCN(C(C)=O)C2)s1 (centres undefined)	x	n	n	n	n	n	x	x
O=C(O)c1cccc(Nc2c([N+](=O)[O-])c(=O)oc3ccccc23)c1	n	8.9	n	n	n	n	n	n
c1ccc(Cn2ccc3ccc(-c4ccc5ccn(Cc6cccc(Oc7ccccc7)c6)c5c4)cc32)cc1	x	n	n	n	n	n	x	x
COc1cccc(CNS(=O)(=O)c2c(C(=O)N3CCCCCC3)c(C)n(C)c2C)c1	n	9.8	n	n	n	n	n	n
CCOc1cccc(/C=C/c2ccc3cccc(O)c3n2)c1OC	n	14	n	n	n	n	n	28
Cc1noc(C)c1NC(=O)N(C)C[C@@H]1Oc2ccc(NC(=O)Cc3cn(C)c4ccccc34)cc2CC(=O)N([C@H](C)CO)C[C@@H]1C	n	n	n	n	n	n	x	x
CCOc1ccc(-c2nc(CSCC(=O)NCC3CCCO3)c(C)o2)cc1 (centres undefined)	n	n	n	n	n	n	x	x
Cc1csc(SCC(=O)c2cc(C)n(Cc3cccs3)c2C)n1	n	n	n	n	n	n	x	x
CCN(CC)c1ccc(/C=N/NC(=O)OC)c(O)c1	n	n	n	n	n	n	x	x
